# According to PubChem BioAssay:
# Tests used:
# [1] = system: Human papillomavirus type 1a protein E7 (residues 44-93); assay: small molecules binding HPV E7 44-93 – biochemical, small-molecule microarray, residues 44-93, 635 nm fluorescence, primary screen (AID 1108); conditions: fluorescence 635 nm, higher = more signal;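 note: E7 fragment applied at 1 µg/mL in TBST for 1 h at 4 C; score combines spot fluorescence with its signal to noise ratio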
# [2] = hepatitis C replication reporter changes, two-sided – Huh7 cells, luciferase reporter, HCV replication inhibitor project, primary screen (AID 1109); conditions: Huh7 HCV replicon luciferase reporter, 48 h; higher = more signal;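 note: huh7 hepatoma cells harbouring a luciferase neomycin HCV replicon reporter; luciferase luminescence as measure of HCV replicon replication; test concentration not given here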
# [3] = biological target: Left-right determination factor 2 (Homo sapiens) (UniProt O00292); assay: small molecules binding LEFTY2 protein – biochemical, small-molecule microarray, 635 nm fluorescence scan, primary screen (AID 1110); conditions: higher = more signal
# Sequence of Left-right determination factor 2 (Homo sapiens) (O00292 whole entry, looked up): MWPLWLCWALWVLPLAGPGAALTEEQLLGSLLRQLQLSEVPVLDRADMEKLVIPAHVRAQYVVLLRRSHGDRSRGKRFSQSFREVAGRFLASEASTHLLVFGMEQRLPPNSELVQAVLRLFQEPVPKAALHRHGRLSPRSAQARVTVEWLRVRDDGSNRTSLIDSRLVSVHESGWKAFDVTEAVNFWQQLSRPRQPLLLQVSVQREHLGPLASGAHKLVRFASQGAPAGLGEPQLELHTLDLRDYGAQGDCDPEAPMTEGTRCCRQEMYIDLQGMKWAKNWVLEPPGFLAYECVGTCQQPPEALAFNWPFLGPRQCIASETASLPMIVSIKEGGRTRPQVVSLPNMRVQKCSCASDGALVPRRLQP
# [4] = biological target: Calmodulin-1 (Homo sapiens) (UniProt P0DP23); assay: small molecules binding calmodulin-1 with EGTA – biochemical, small-molecule microarray, Cy5-labelled CALM1, profiling panel (AID 1111); conditions: Cy5-CALM1 binding fluorescence, higher = more signal;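 note: labelled calmodulin applied in Tris saline Tween buffer holding calcium plus EGTA and DTT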
# [5] = biological target: Calmodulin-1 (Homo sapiens) (UniProt P0DP23); assay: small molecules binding Ca-loaded calmodulin-1 – biochemical, small-molecule microarray, Cy5-labelled CALM1, plus calcium, artefact control for SMM control-protein annotation, profiling panel (AID 1112); conditions: Cy5-CALM1 binding fluorescence, higher = more signal;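 note: score merges spot fluorescence with signal to noise from triplicate slides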
# [6] = probe aWnt5a binding to arrayed compounds – biochemical, biotinylated probe, 635/667 nm fluorescence, primary screen (AID 1113); conditions: small-molecule microarray, higher = more signal;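 note: score merges 667 nm fluorescence intensity with signal-to-noise per printed feature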
# [7] = probe aShh binding to arrayed compounds – biochemical, biotinylated probe, 635/667 nm fluorescence, primary screen (AID 1114); conditions: small-molecule microarray, higher = more signal;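 note: probe is biotin-labelled aShh protein from a stem cell growth factor screen; measures binding of labelled protein to compounds printed on the slide; score merges feature fluorescence at 667 nm with signal-to-noise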
# [8] = probe aNog binding to arrayed compounds – biochemical, biotinylated probe, 635/667 nm fluorescence, primary screen (AID 1115); conditions: small-molecule microarray, higher = more signal;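 note: probe is biotinylated aNog protein used at 0.15 µg/mL for 1 h at 4 C; z-score combines 667 nm fluorescence of each spot with its signal to noise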
# [9] = biological target: Torsin-1A-interacting protein 1 (Homo sapiens) (UniProt Q5JTV8); assay: compound microarray binding of lysate hLAP1 – cell lysate, small-molecule microarray, COS7 lysate, 635/667 nm fluorescence, primary screen (AID 1116); conditions: 635 nm fluorescence, higher = more signal
# Sequence of Torsin-1A-interacting protein 1 (Homo sapiens) (Q5JTV8 whole entry, looked up): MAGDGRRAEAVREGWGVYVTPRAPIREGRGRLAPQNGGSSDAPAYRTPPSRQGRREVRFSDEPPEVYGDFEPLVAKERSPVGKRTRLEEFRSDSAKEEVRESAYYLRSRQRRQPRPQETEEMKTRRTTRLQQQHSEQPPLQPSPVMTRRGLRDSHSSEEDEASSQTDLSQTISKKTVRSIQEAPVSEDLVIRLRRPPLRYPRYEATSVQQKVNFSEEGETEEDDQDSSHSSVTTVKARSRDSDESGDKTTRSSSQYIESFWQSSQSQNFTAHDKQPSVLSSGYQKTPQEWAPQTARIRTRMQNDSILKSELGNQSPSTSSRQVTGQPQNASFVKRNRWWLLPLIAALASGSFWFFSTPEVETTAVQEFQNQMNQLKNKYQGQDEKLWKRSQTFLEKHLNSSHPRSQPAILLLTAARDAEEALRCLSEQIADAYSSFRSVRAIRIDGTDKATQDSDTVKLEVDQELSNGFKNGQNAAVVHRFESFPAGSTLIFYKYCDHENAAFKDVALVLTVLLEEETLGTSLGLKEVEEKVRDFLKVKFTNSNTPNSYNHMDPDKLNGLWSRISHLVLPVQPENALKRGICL
# [10] = biological target: Alpha-bungarotoxin (Bungarus multicinctus) (UniProt P60615); assay: compounds binding labelled alpha-BTX control protein – biochemical, small-molecule microarray, Alexa647 label, 635/667 nm fluorescence, artefact control for SMM control protein annotation, profiling panel (AID 1117); conditions: alpha-BTX-A647 binding fluorescence, higher = more signal
# Sequence of Alpha-bungarotoxin (Bungarus multicinctus) (P60615 whole entry, looked up): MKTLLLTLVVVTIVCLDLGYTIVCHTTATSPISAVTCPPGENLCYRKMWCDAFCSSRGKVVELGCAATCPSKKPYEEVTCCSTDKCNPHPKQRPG
Structure (SMILES),composite z-score [1],z-score [2],composite z-score [3],composite z-score [4],composite z-score [5],composite z-score [6],composite z-score [7],composite z-score [8],composite z-score [9],composite z-score [10]
COc1ccc(CCNC(=O)[C@@]2(C)c3ccccc3C(=O)N(Cc3ccccc3)[C@H]2c2ccc(CO)cc2)cc1,1.16,-2.06,0.449,0.617,-0.703,0.0618,0.0141,0.304,1.56,1.78
C=CCN1C(=O)[C@@]2(O[C@@H](CCO)[C@H]([Si](C)(C)c3ccc(OC)cc3)[C@H]2C)c2cc(N3C(=O)COc4ccccc43)ccc21,1.33,-5.18,0.345,0.695,-0.334,0.149,-0.0626,-0.292,1.16,0.445
COC(=O)[C@@]1(Cc2ccc(OC)cc2)[C@H]2c3cc(C(=O)N4CCCC4)n(CCN4CCOCC4)c3C[C@H]2CN1C(=O)c1ccccc1,1.04,-0.882,0.285,1.55,1.21,1.19,2.65,2.75,0.934,0.609
O=C(CS)NCCCCCCNC(=O)[C@H]1C[C@H]2C(=O)N3CCC[C@H]3C(=O)N2[C@H]1c1ccc(O)cc1,-0.185,-0.32,-0.0156,0.511,0.425,-0.0236,-0.0011,0.202,1.68,0.927
COCCOC(=O)N1C(=O)[C@@]2(c3ccccc31)[C@H](C(=O)N1CCCCCCC1)[C@H]1C(=O)O[C@H](c3ccccc3)[C@H](c3ccccc3)N1[C@@H]2c1ccccc1OCCO,1.36,-1.78,0.941,2.43,1.43,0.883,2.65,2.48,4.19,2.36
CC1CC/C=C\[C@H]2OC34C=CCN(c5ccc6ccccc6c5)C(=O)[C@H]3N(CCCCCO)C(=O)[C@@H]4C2C(=O)O1 (stereo not given in full),-2.21,0.324,-1.64,-0.827,-0.16,-0.141,-0.214,-0.119,-1.16,-1.28
Cc1ccc([C@H]2C(C(=O)O)=C[C@@H](C(C)C)N2S(=O)(=O)c2ccc(C)cc2)cc1,1.39,0.58,-0.448,0.995,0.237,0.0597,-0.0769,0.129,0.984,0.11
COCCOC(=O)N1C(=O)[C@@]2(c3cc(C#CC4(O)CCCCCC4)ccc31)[C@H](c1ccc(O)cc1)N1[C@H](c3ccccc3)[C@H](c3ccccc3)OC(=O)[C@H]1[C@@H]2C(=O)N1CCc2cc(OC)c(OC)cc2C1,-0.213,-0.302,-1.24,-0.548,-0.179,-0.145,0.0756,-0.321,0.282,-0.678
CC(C)CNC(=O)[C@@]1(C)c2ccccc2C(=O)N(C(C)C)[C@H]1c1ccc(CO)cc1,-1.4,-1.13,-0.243,-0.489,-0.577,-0.191,-0.375,-0.524,-0.181,-0.018
COc1ccc(C(O)C2C=CC3C(=O)N(c4ccccc4)C(=O)C3N2Nc2ccccc2)c2ccccc12 (stereo not given),-0.34,-1.91,-0.608,1.25,0.851,-0.0792,-0.218,0.941,0.814,0.93
COc1ccc([Si](C)(C)[C@@H]2[C@@H](CCn3cc([C@H](O)c4ccccc4)nn3)O[C@]3(C(=O)N(C)c4ccccc43)[C@H]2C)cc1,-0.0859,-2.32,0.0661,-0.069,-0.288,-0.197,-0.0769,-0.223,-0.173,0.0489
Cc1ccc(S[C@]2(C(=O)NCC(C)C)CC(=O)N(Cc3ccccc3)[C@@H]2c2ccc(CO)cc2)cc1,0.725,-1.99,-1.83,-0.624,-0.249,-0.141,-0.0904,0.596,0.769,0.147
COC(=O)[C@@]1(Cc2ccc(F)cc2)[C@H]2c3cc(C(=O)N4CCCC4)n(Cc4ccc(Cl)c(C(F)(F)F)c4)c3C[C@H]2CN1C(=O)c1ccccc1,1.37,-2.42,0.04,2.51,1.42,0.963,2.64,1.16,1.68,1.57
COCCn1c(C(=O)N2CCCC2)cc2c1C[C@H]1CN(C(=O)c3ccccc3)[C@@](Cc3ccc(OC)cc3)(C(=O)OC)[C@@H]21,0.279,-1.62,-0.464,2.67,1.33,0.0365,0.21,-0.401,3.21,0.626
COCCCNC(=O)[C@@]1(Cc2ccccc2I)c2ccccc2C(=O)N(Cc2ccccc2)[C@H]1c1ccc(CO)cc1,0.609,-1.38,-2.53,-0.387,0.239,-0.232,-0.0146,0.0327,0.258,-1.4
CCCCC(=C=CC[C@H](O)c1ccccc1OCCO)C[C@H](O)c1cc(Cl)cc(Cl)c1O,0.405,-1.18,-0.408,0.684,0.466,-0.0445,0.0278,0.22,0.582,0.876
CC(C)(C)OC(=O)CC[C@]1(C(=O)NCC(O)CO)N=C(c2ccc(OCCCO)cc2)O[C@H]1c1ccccc1CN=[N+]=[N-] (stereo not given in full),0.29,1.15,-0.167,2.52,0.909,0.25,0.541,-0.524,3.82,2.42
C=CCOC(=O)[C@@H]1[C@H]2C(=O)O[C@H](c3ccccc3)[C@H](c3ccccc3)N2[C@H](c2ccc(OCCOC(=O)[C@H]3C[C@H]4C(=O)N[C@@H](CCCC[N+](C)(C)C)C(=O)N4[C@H]3c3cccc(OCCO)c3)cc2)[C@@]12C(=O)Nc1ccc(I)cc12,1.14,-1.29,1.08,0.38,-0.0134,-0.091,-0.153,-0.033,0.896,0.642

Structure (SMILES),composite z-score [1],z-score [2],composite z-score [3],composite z-score [4],composite z-score [5],composite z-score [6],composite z-score [7],composite z-score [8],composite z-score [9],composite z-score [10]
Cc1ccc(F)cc1S(=O)(=O)N[C@@H]1CCN(Cc2ccc(C(F)(F)F)cc2)C1,-0.237,-2.01,-0.0209,-1.3,-0.904,-0.152,0.0723,-0.311,-0.0249,-0.536
[N-]=[N+]=NCc1ccccc1[C@@H]1OC(c2ccc(OCCCO)cc2)=N[C@]1(Cc1ccccc1N=[N+]=[N-])C(N)=O,1.43,-0.613,-0.0808,2.02,1.11,-0.0478,0.593,1.49,0.804,2.66
CC1(C)C(=O)C(c2ccccc2)=C2CN3C(=O)N(CCc4ccccc4)C(=O)C3(Cc3ccccc3)C=C21 (stereo not given),1.03,-1.58,-0.0283,1.03,0.9,0.0633,0.375,0.578,-0.0882,1.68
CC(C)[Si]1(C(C)C)O[C@@H](c2ccccc2)c2cc(-c3ccc(-c4ccc(Cl)c(Cl)c4)o3)nc(CCc3ccccc3)c21,0.0027,-2.07,-1.32,-0.411,0.873,-0.152,0.0141,-0.0118,-0.193,-1.17
COC(=O)[C@@]1(Cc2ccc(OC)cc2)[C@H]2c3cc(C(=O)N(C)C)n(CCSCCO)c3C[C@H]2CN1C(=O)c1ccccc1,1.39,-1.41,-0.675,2.02,0.954,0.149,0.234,-0.553,0.904,0.569
O=C1OCCC=C[C@H]2OC34C=CCN(CCN5CCOCC5)C(=O)[C@H]3N(CCO)C(=O)[C@@H]4C12 (stereo not given in full),-1.74,0.18,0.601,-1.72,-1.21,-0.181,-0.338,-0.467,0.0029,-1.01
Cc1ccccc1/C=C/C=O,-1.54,0.19,-0.615,-0.559,-0.161,-0.172,-0.154,-0.41,-0.23,-0.465
CN1C(=O)C2C=CC(C(O)c3ccccc3)N(NC(=O)OC(C)(C)C)C2C1=O (stereo not given),1.32,0.316,-0.474,0.347,-0.197,-0.1,-0.221,0.401,0.452,0.966
[N-]=[N+]=Nc1ccccc1[C@@H]1OC(c2ccc(OCCCO)cc2)=N[C@]1(CCS(=O)(=O)c1ccccc1)C(=O)N1CCCCC1,1.22,0.0018,-0.175,2.16,1.26,0.129,0.408,0.755,1.79,3.01
Cc1ccc(S[C@]2(C(=O)NCC(F)(F)F)CC(=O)N(C3Cc4ccccc4C3)[C@@H]2c2ccc(CO)cc2I)cc1,-0.263,-1.55,-1.56,-0.0026,0.994,-0.184,-0.197,2.14,0.265,0.918
C=CCC(OC(C)=O)[C@@H]1[C@@H](N(Cc2cc3ccccc3o2)C(=O)c2cccc3ccccc23)c2cc(OCCCO)ccc2N1C(=O)Cc1ccc2ccccc2c1 (stereo not given in full),0.0073,-0.751,-0.31,0.191,0.223,-0.124,0.0711,-0.366,-0.089,0.474
CCCC[C@H]1OB(O)C[C@H]2C1=C(C)Cn1c(=O)n(-c3ccccc3)c(=O)n12,0.422,-0.759,0.648,-0.305,-0.406,-0.215,-0.0035,-0.426,0.363,-0.149
Cc1ccc(S[C@]2(C(=O)NCCN3CCOCC3)CC(=O)N(C3CCCCC3)[C@@H]2c2ccc(CO)cc2)cc1,1.29,-1.82,-0.55,1.06,-0.39,-0.0685,-0.186,0.0373,0.347,0.711
CN(C)CCCC[C@@H]1NC(=O)[C@@H]2C[C@H](C(=O)NCCCCCCN)[C@H](c3ccc(O)cc3)N2C1=O,1.42,-0.379,0.984,0.98,1.02,0.178,0.584,-0.172,1.7,0.629
[N-]=[N+]=Nc1ccccc1[C@H]1OC(c2ccc(OCCCO)cc2)=N[C@@]1(CCS(=O)(=O)c1ccccc1)C(=O)N1CCOCC1,0.946,0.384,0.52,2.15,1.24,0.318,1.39,1.28,2.1,3.35
O=C1NC(=O)C2C1C=CC(C(O)c1cccs1)N2Nc1ccccn1 (stereo not given),0.348,0.755,0.451,0.0761,-0.576,-0.096,-0.214,0.0516,1.32,1.19
C=CCOC(=O)[C@H]1[C@@H]2C(=O)O[C@@H](c3ccccc3)[C@@H](c3ccccc3)N2[C@@H](c2ccc(OCCOC(=O)[C@H]3C[C@H]4C(=O)N[C@@H](CCCC[N+](C)(C)C)C(=O)N4[C@H]3c3ccc(O)cc3)cc2)[C@]12C(=O)Nc1ccccc12,0.411,-0.581,-0.196,-0.217,-0.687,-0.148,0.0469,-0.32,0.569,0.717
